Rows were chosen to be rich in hits. Some 19% of all compounds tested hit in one or more screens of this group.
DT40 TDP1 no CPT = qHTS for Inhibitors of human tyrosyl-DNA phosphodiesterase 1 (TDP1): qHTS in cells in absence of CPT; DT40 Tdp1-/- hTDP1 cells, no CPT, ATP luminescence, 48 h; Potency, µM (titrated, usually from 46.2 µM), without a hit: at the top dose activity change, negative = growth inhibition, hits mostly inhibitors; actives 15% (n = 420,000); note: potency is the fitted concentration of half-maximal effect; nearly all actives have a fitted effect of over 55% in size
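Growth kinetics read by CellTiter-Glo luminescence after ≥48 hr at 37 °C. Cells: DT40 Tdp1-/- stably carrying human TDP1, 400 per well, compound exposure in the absence of CPT (DMSO vehicle).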
TDP1 block = TDP1 (human) enzyme inhibition. actives 0.28% (n = 350,000). Potency, µM (doses to about 130 µM), for the others: at the highest dose activity change, negative = inhibition, hits mostly inhibitors. recombinant TDP1, AlphaScreen DNA substrate cleavage. Q9NUW8. AID 485290; note: potency is the fitted concentration of half-maximal effect; nearly all actives have a fitted effect of over 40% in size
Target sequence (Q9NUW8 whole entry, looked up): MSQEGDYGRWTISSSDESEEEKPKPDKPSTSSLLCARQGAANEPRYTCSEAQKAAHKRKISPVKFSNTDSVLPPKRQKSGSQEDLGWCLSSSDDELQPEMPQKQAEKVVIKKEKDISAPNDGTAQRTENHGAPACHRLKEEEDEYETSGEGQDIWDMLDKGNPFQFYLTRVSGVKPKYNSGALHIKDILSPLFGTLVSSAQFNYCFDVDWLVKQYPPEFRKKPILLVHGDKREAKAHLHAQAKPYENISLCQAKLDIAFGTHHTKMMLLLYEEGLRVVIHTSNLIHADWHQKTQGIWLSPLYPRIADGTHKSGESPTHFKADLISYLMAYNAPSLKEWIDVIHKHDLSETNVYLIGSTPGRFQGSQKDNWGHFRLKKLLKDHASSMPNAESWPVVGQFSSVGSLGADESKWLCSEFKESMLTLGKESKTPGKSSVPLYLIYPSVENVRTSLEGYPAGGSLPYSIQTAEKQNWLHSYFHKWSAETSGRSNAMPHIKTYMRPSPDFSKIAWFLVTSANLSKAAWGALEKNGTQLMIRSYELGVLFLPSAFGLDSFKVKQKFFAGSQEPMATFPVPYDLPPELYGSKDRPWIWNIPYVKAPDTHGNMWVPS
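Recombinant human Tdp1 (E. coli-expressed, 1 nM final) preincubated with compounds 15 min at room temperature, then 5'-biotin/3'-phosphotyrosine-FITC DNA substrate (15 nM final) added for 5 min. AlphaScreen beads (10 ug/ml final) added 10 min; cleavage lowers signal.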
TDP1 cell CPT = DT40-hTDP1 cell growth loss with CPT; chicken DT40 Tdp1-/-;hTDP1 cells + 20 nM CPT, ATP luminescence, 48 h; Potency, µM (top dose mostly 46.2 µM), without a hit: at the top dose activity change, negative = growth inhibition, most hits filed as inhibitors; actives 12% (n = 420,000); AID 686979; note: potency is the fitted concentration of half-maximal effect; nearly all actives have a fitted effect of over 55% in size
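Cell growth measured by CellTiter-Glo luminescence after a minimum 48 h, 37 C compound exposure with 20 nM CPT in Tdp1-knockout DT40 cells stably expressing hTDP1, seeded 400/well; qHTS titration format.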
Giardia killer = Giardia lamblia killing; activity change, % at 7.66 µM, hits read low; actives 0.15% (n = 340,000); Giardia lamblia trophozoite viability; in the data active = activity change below about -80%; inconclusive = between about -30% and that limit;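 note: parasites exposed to compound for two days anaerobically before the ATP read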
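ATP-content bioluminescence gauges trophozoite survival. Cells (100/well) receive compound and incubate anaerobically for 48 hrs at 37 deg C; detection reagent follows for 15-30 min at room temperature.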
ELG1 DNA repair = blocks ELG1-dependent DNA repair in HEK293T cells; HEK293T ELG1-luciferase reporter, luminescence, 16 h; DNA damage induced by 5-fluorouridine; Potency, µM (highest dose often 46.1 µM), without a hit: at the highest dose activity change, negative = inhibition, usual class: inhibitors; actives 2.3% (n = 330,000); AID 504467; note: potency is the fitted concentration of half-maximal effect; nearly all actives have a fitted effect of over 55% in size
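Cells (2,000 per well) received 5-fluorouridine plus test compound or DMSO and were incubated 16 hr at 37 °C, 5% CO2. Luciferase activity was read by luminescence 30 min after ONE-Glo addition; signal suppression marked inhibition of damage-induced ELG1 function.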
IL-1B inflam inh = inflammasome signaling inhibition, IL-1 beta readout; THP-1 LPS/ATP IL-1B secretion, AlphaLISA, 16 h; hits give low values; activity change, % at 57.5 µM; actives 4.7% (n = 360,000); in the data active = activity change below about -50%; inconclusive = mostly about -30% to -49%
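Secreted IL-1B measured by AlphaLISA bead assay after 16 h compound exposure of THP-1 cells; compounds (final up to 57.5 uM) added 1 h before LPS (250 ng/mL) and ATP (1.25 mM) stimulation; lower signal means less secretion.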
The depositor's hits bear a star; ? = inconclusive; . = not tested or not shown; ! = not confirmed by another sample; [ ] = remark or other dose. Unless noted, calls come from the whole dose curve; as a rule, active = well fitted curve in the direction sought with a large enough effect; inconclusive = small, poorly fitted or top-dose-only effect, or another doubt; inactive = no such curve, though single readings can be large; an effect the other way counts as inactive or inconclusive. % is set by controls: 0 for no effect and ±100 for the full control effect.

SMILES	DT40 TDP1 no CPT	TDP1 block	TDP1 cell CPT	Giardia killer	ELG1 DNA repair	IL-1B inflam inh
O=C(NCC1CCCN1S(=O)(=O)c1cccs1)C(=O)Nc1ccc(F)cc1F (stereo not given)	?	0.3%	?	2.2	-3.9%	1.0
Cc1cn([C@H](C(=O)NCCCCCCCCCCC(=O)N2CCN(C(=O)OC(C)(C)C)CC2)[C@@H](C)O)nn1	16.4µM*	0.2%	23.1µM*	-10.7	?	31.5
CN(C)/C=C/C(=O)c1ccc2noc(-c3ccc(F)cc3)c2c1	?	.	?	-11.5	8.2µM*	?
Cc1ccc(-c2onc(C)c2C)cc1S(=O)(=O)N1CCCCC1	?	-5.3%	?	.	.	.
CC(=O)c1c(O)c(C)c(O)c2c1OC1=CC(=O)C(C(C)=O)C(=O)[C@@]12C (stereo not given in full)	?	-9.0%[56.1 µM]	18.4µM*!	-20.8	-8.2%	2.5
CCN(CC)CCCNC(=O)c1[nH]c2ccccc2c1Sc1ccc(Cl)cc1	14.6µM*	.	?	9.9	-15.7%	-76.1*
C[C@@H]1CN([C@@H](C)CO)C(=O)CCCn2nncc2CO[C@H]1CN(C)C(=O)c1ccccc1	1.3%	.	-1.1%	.	.	-6.4
Cc1ccc(S(=O)(=O)N2c3ccccc3-c3c(ssc3=S)C2(C)C)cc1	?	6.9%	?	-18.8	-8.9%	-5.5
COc1ccccc1OCC(=O)OC/C(O)=C(\C#N)c1nc2ccccc2[nH]1	?	5.6%	?	21.8	?	44.1
N#CCCN(Cc1cccnc1)C(=O)c1sc2cc(F)ccc2c1Cl	14.6µM*	0.0%	?	-11.7	-10.7%	5.4
COc1ccc(NC(=O)N2CC[C@@]3(CCCN(C(=O)c4ccc(OC)cc4)C3)C2)cc1	-7.3%	.	-11.1%	.	.	.
CC1CCN(c2nc3ccccc3nc2C(C#N)C(=O)OC2CCCCC2)CC1 (stereo not given)	?	2.1%	16.4µM*	6.4	21.0%	-3.5
CCCN1C(=O)c2[nH]nc(-c3ccccc3O)c2C1c1ccc(OCc2ccccc2)c(OCC)c1 (stereo not given)	16.4µM*	12.3%	23.1µM*	.	.	.
Cn1c2ccccc2c(=O)c2cc(C#Cc3cccc(N)c3)ccc21	?	0.5%	?	-18.3	?	-2.4
Cc1ccc(C)c(NC(=S)NC(NC(=O)Cc2cccc3ccccc23)C(Cl)(Cl)Cl)c1 (stereo not given)	6.51µM*	1.8%	8.2µM*	-17.1	?	?
CNC(=O)c1[nH]cnc1C(=O)N[C@@H](Cc1ccccc1)C(=O)OCc1ccccc1	?	9.0%	14.6µM*	2.4	?	54.9
CC(=O)Nc1cc(C(=O)NCc2ccc(C)cc2)ccc1S(=O)(=O)c1ccc(Cl)cc1	16.4µM*	7.8%	?	.	.	.
CCOC(=O)C1CCN(C(=O)C2CCCN(c3ncnc4c3nc3n4CCCCC3)C2)CC1 (stereo not given)	18.4µM*	4.4%	?	7.8	-8.9%	-5.2
COc1ccc(C(=O)NCC(c2cccs2)S(=O)(=O)c2cccs2)cc1 (stereo not given)	16.4µM*	2.6%	?	.	.	.
Cn1cccc1C(=O)N1CCC2(CC1)CCN(C(c1ccccc1)c1ccccc1)CC2	14.6µM*	.	?	.	.	.
Cc1ccc(C(C)C)c(OCC(=O)NNC(=O)C(C(C)C)N2C(=O)c3ccccc3C2=O)c1 (stereo not given)	?	4.7%	-1.0%	-0.9	0.1%	8.7
O=C(NNC(=O)c1ccccc1Br)c1ccc2nc[nH]c2c1	1.9%	11.2µM*	2.9%	-9.8	11.4%	-29.5
N#C/C(=C(/O)CN1CCCCC1)c1nc(-c2ccc(Cl)cc2)cs1	-7.7%	4.0%	-14.9%	4.3	?	14.0
CN(c1ccc(C(=O)N2CCCCCC2)cc1)S(=O)(=O)c1ccccc1	8.2µM*	1.3%	13µM*	8.8	20.5%	13.7
CCn1cnc2c(=O)oc3ccc(S(=O)(=O)N4CCN(c5cc(C)ccc5C)CC4)cc3c21	-21.1%	7.5%	4.1%	.	.	.
SMILES	DT40 TDP1 no CPT	TDP1 block	TDP1 cell CPT	Giardia killer	ELG1 DNA repair	IL-1B inflam inh
COCC(=O)N1CCC(Oc2ccc(C(=O)NCCCn3cccn3)cc2)CC1	?	5.4%	-4.2%	-23.8	5.0%	22.6
CCC(C)C(NC(=O)OC(C)(C)C)C(=O)NC1COC2CC(n3cc(C)c(=O)[nH]c3=O)OC12 (stereo not given)	.	5.6%	.	1.2	.	.
C[n+]1c2n(c3ccccc31)N=C(c1cc(C(C)(C)C)c(O)c(C(C)(C)C)c1)CS2	2.59µM*	5.1%	4.11µM*	-9.9	?	-100.3*
C=CCn1c(=N)n(CC(O)COc2ccccc2OC)c2ccccc21 (stereo not given)	?	2.5%	?	9.1	?	?
CC(C)(C)OC(=O)N1CCC(Cc2cc(-c3ccccc3)no2)(C(=O)O)CC1	3.4%	.	-1.1%	?	?	26.2
C=CCn1c(SCC(=O)N(C)c2c(N)n(Cc3ccccc3)c(=O)[nH]c2=O)nnc1-c1ccccc1OC	-4.8%	1.7%	-21.1%	-9.5	3.1%	6.5
COc1ccc(OCCn2cc(C(=O)c3ccco3)c3ccccc32)cc1	25.9µM*	5.3%	20.6µM*	.	.	.
CCc1ccccc1NC(=O)c1cc2c(Cl)nc3ccccc3c2s1	?	6.9%	?	.	.	.
CSc1ccccc1-n1nnnc1SCC(=O)Nc1cc(C)ccc1C	?	6.8%	-18.1%	23.9	-6.7%	-51.2*
CC(C)(C)[C@H]1CCC(=O)N([C@H](CC#N)Cc2ccccc2)CC1	17.8µM*	.	?	-13.3	0.7%	-8.0
CSc1ccc(NC(=O)NCc2ccccc2)cc1	-14.8%	0.0%	5.2%	-9.8	?	-13.6
Cc1cccn2c(=O)c3cc(C(=O)NCc4ccco4)c(=N)n(C4CCCC4)c3nc12	23.1µM*	.	?	27.8	9.2%	29.0
CCCN1Cc2cccc(C(=O)NC(CC(=O)OCC)c3ccc(C)cc3)c2C1=O (stereo not given)	-28.4%	-5.4%	1.6%	3.5	-23.3%	14.0
Cc1cc(C)c(/C=C/c2onc(C)c2S(=O)(=O)N2CCC(C(=O)NCc3ccco3)CC2)c(C)c1	?	5.3%	?	.	.	.
Cc1ccc(C)c2sc(N3CCN(C(=O)c4ccc([N+](=O)[O-])o4)CC3)nc12	?	-4.5%	8.2µM*	-15.1	4.4%	-102.8*
CCCOc1ccc2cc(C(=O)NCc3ccccc3)c(=O)oc2c1	-26.7%	-2.7%	-26.6%	-19.4	12.3%	-12.7
CCN1CCN(c2ccc(S(=O)(=O)N3CCCCC3)cc2NC(=O)c2ccc([N+](=O)[O-])o2)CC1	7.31µM*	.	8.2µM*	?	?	-24.9
OCc1ccnc2oc3ccccc3c12	2.5%	.	4.1%	8.5	.	-0.1

Source: PubChem (National Center for Advancing Translational Sciences (NCATS))
